# Measured values from PubChem BioAssay (NCATS).
# Several values for one entry are separate records, joined by “and”; a condition that tells them apart may be missing. Equal entries are not always repeated. Records with an inconclusive call do not appear. A call without a number means that no potency is given here. Values without a mark were called inactive. Activity calls are given as the source filed them. Calls come from the whole dose curve; as a rule, active = well fitted inhibition curve with a large enough effect; inconclusive = small, poorly fitted or top-dose-only effect; inactive = flat fitted curve, though single readings scatter.
# Assays:
# [1] = test system: HEK293; assay: Cytotoxic Profiling of Annotated Libraries Using Quantitative High-Throughput Screening (AID 1296008); conditions: Five cell lines viability, CellTiter-Glo ATP luminescence, 48-72 h; max response: stronger effect = lower value
# Procedure, shortened: (§1)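 Compounds were pin-transferred onto cells and incubated 48 or 72 hr at 37 degree Celsius, 95% humidity. CellTiter-Glo was added, plates sat 10 min at room temperature, then ATP-coupled luminescence was imaged as the viability read-out.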
# [2] = test system: HaCat; assay: as above; conditions: Five cell lines viability, CellTiter-Glo ATP luminescence, 48-72 h; max response: stronger effect = lower value
# Procedure, shortened: as §1
# [3] = test system: KB-3-1; assay: as above; conditions: Five cell lines viability, CellTiter-Glo ATP luminescence, 48-72 h; max response: stronger effect = lower value
# Procedure, shortened: as §1
# [4] = test system: PAD; assay: qHTS profiling for inhibitors of Plasmodium falciparum proliferation (AID 504749); conditions: P. falciparum in erythrocytes, SYBR Green DNA, 72 h; series mostly up to 28.7 µM
# Procedure, shortened: (§2)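 P. falciparum-infected erythrocytes (0.3% parasitemia, 2.5% hematocrit final) were exposed to compounds for 72 h at 37 C in 5% CO2, then lysed with SYBR Green buffer overnight at room temperature; parasite DNA fluorescence was normalized to artemisinin and DMSO controls.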
# [5] = test system: PC15; assay: as above; conditions: P. falciparum in erythrocytes, SYBR Green DNA, 72 h; series mostly up to 28.7 µM
# Procedure, shortened: as §2
# [6] = test system: PC26; assay: as above; conditions: P. falciparum in erythrocytes, SYBR Green DNA, 72 h; series mostly up to 28.7 µM
# Procedure, shortened: as §2
# [7] = test system: PC49; assay: as above; conditions: P. falciparum in erythrocytes, SYBR Green DNA, 72 h; series mostly up to 28.7 µM
# Procedure, shortened: as §2
# [8] = test system: SC27B; assay: as above; conditions: P. falciparum in erythrocytes, SYBR Green DNA, 72 h; series mostly up to 28.7 µM
# Procedure, shortened: as §2
# [9] = test system: TAB109; assay: as above; conditions: P. falciparum in erythrocytes, SYBR Green DNA, 72 h; series mostly up to 28.7 µM
# Procedure, shortened: as §2
# [10] = test system: TAB113; assay: as above; conditions: P. falciparum in erythrocytes, SYBR Green DNA, 72 h; series mostly up to 28.7 µM
# Procedure, shortened: as §2
# [11] = test system: TAB165; assay: as above; conditions: P. falciparum in erythrocytes, SYBR Green DNA, 72 h; series mostly up to 28.7 µM
# Procedure, shortened: as §2
# [12] = test system: W2; assay: as above; conditions: P. falciparum in erythrocytes, SYBR Green DNA, 72 h; series mostly up to 28.7 µM
# Procedure, shortened: as §2
# [13] = test system: CRL-7250; assay: Cytotoxic Profiling of Annotated Libraries Using Quantitative High-Throughput Screening (AID 1296008); conditions: Five cell lines viability, CellTiter-Glo ATP luminescence, 48-72 h; max response: stronger effect = lower value
# Procedure, shortened: as §1
# [14] = test system: NIH3T3; assay: as above; conditions: Five cell lines viability, CellTiter-Glo ATP luminescence, 48-72 h; max response: stronger effect = lower value
# Procedure, shortened: as §1
# [15] = test system: MCC-13; assay: qHTS assay to identify novel small-molecules to repurpose for Merkel cell carcinoma treatment (AID 1296009); conditions: MCC and control cell lines, CellTiter-Glo viability, 72 h; series mostly up to 46 µM
# Procedure, shortened: (§3)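 Cells exposed to NPC (8-point) and MIPE (11-point) compound dilutions for 72 hr at 37 degree celsius; viability read by CellTiter-Glo luminescence, normalized to no-cell and DMSO in-plate controls.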
# [16] = test system: MCC-26; assay: as above; conditions: MCC and control cell lines, CellTiter-Glo viability, 72 h; series mostly up to 46 µM
# Procedure, shortened: as §3
# [17] = test system: MKL-1; assay: as above; conditions: MCC and control cell lines, CellTiter-Glo viability, 72 h; series mostly up to 46 µM
# Procedure, shortened: as §3
# [18] = test system: CRL-7250; assay: as above; conditions: MCC and control cell lines, CellTiter-Glo viability, 72 h; at 44.8 µM (top of the series) unless noted
# Procedure, shortened: as §3
# [19] = test system: HACAT; assay: as above; conditions: MCC and control cell lines, CellTiter-Glo viability, 72 h; at 44.8 µM (top of the series) unless noted
# Procedure, shortened: as §3
# [20] = test system: HEK293T; assay: as above; conditions: MCC and control cell lines, CellTiter-Glo viability, 72 h; at 44.8 µM (top of the series)
# Procedure, shortened: as §3
# Note: nearly all actives have a fitted effect of over 60% in size.
# Potency is the fitted concentration of half-maximal effect.
compound,measurement,setting,value
COc1cc(CC(C)N)c(OC)cc1Br (stereo not given),Potency,[1],14.2 µM (active)
same,max response,[2],-6.81%
same,max response,[3],-7.67% and -13.5%
CCS(=O)(=O)C(C)(C)S(=O)(=O)CC,Potency,[4],inactive
same,Potency,[5],inactive
same,Potency,[6],inactive
same,Potency,[7],inactive
same,Potency,[8],inactive
same,Potency,[9],inactive
same,Potency,[10],inactive
same,Potency,[11],inactive
same,Potency,[12],inactive
same,max response,[13],-10.9%
same,max response,[3],3.51%
same,max response,[14],-2.98%
same,Potency,[15],inactive
same,Potency,[16],inactive
same,Potency,[17],inactive
CCc1ccc(C2CCNCC2)cc1,outcome,[13],inactive
same,outcome,[2],inactive
same,max response,[14],1.66%
same,outcome,[18],inactive
same,outcome,[19],inactive
same,Potency,[15],inactive
same,Potency,[16],inactive
same,Potency,[17],inactive
CN1C(=O)[C@@H](NC(=O)c2cc3ccccc3[nH]2)N=C(c2ccccc2)c2ccccc21,Potency,[5],inactive
same,Potency,[7],inactive
same,Potency,[11],10 µM (active)
same,Potency,[12],7.57 µM (active)
same,max response,[13],-23.4%
same,max response,[3],1.71%
same,Potency,[15],inactive
same,Potency,[17],inactive
CCC1(c2cnc[nH]2)Cc2ccccc2C1,max response,[13],-7.94%
same,max response,[3],-12.7% and -2.33%
same,outcome,[14],inactive
C[C@H](N)[C@H](O)c1ccc(O)c(O)c1,outcome,[2],inactive
same,max response,[3],-14.6%
same,max response,[14],-48.1%
same,outcome,[19],inactive
same,Potency,[15],inactive
same,Potency,[16],inactive
same,Potency,[17],inactive
COP(=O)(OC)OC=C(Cl)Cl,Potency,[4],inactive
same,Potency,[5],inactive
same,Potency,[6],inactive
same,Potency,[7],inactive
same,Potency,[8],inactive
same,Potency,[9],inactive
same,Potency,[10],inactive
same,Potency,[11],inactive
same,Potency,[12],10.7 µM (active)
same,outcome,[13],inactive
same,max response,[2],-7.81%
same,outcome,[14],inactive
same,Potency,[15],inactive
same,Potency,[16],inactive
same,Potency,[17],inactive
Cc1c(Cl)c(=O)oc2cc(OP(=O)(OCCCl)OCCCl)ccc12,Potency,[5],inactive
same,Potency,[7],inactive
same,Potency,[8],7.94 µM (active)
same,Potency,[9],10 µM (active)
same,Potency,[10],10 µM (active)
same,Potency,[11],7.08 µM (active)
same,Potency,[12],6.75 µM (active)
same,max response,[2],1.96%
same,max response,[3],-0.0609%
same,max response,[14],-22.4%
same,Potency,[15],inactive
same,Potency,[16],inactive
same,Potency,[17],inactive
Oc1ccc([C@H]2CNCc3c2ccc(O)c3O)cc1O,outcome,[2],inactive
same,max response,[3],-14.2%
same,max response,[14],-2.59%
same,outcome,[19],inactive
same,Potency,[15],inactive
same,Potency,[16],inactive
O=C(CCCCl)c1ccc(F)cc1,max response,[13],0.989%
same,max response,[2],4.12%
same,max response,[14],-0.659%
same,outcome,[20],inactive
same,Potency,[15],inactive
same,Potency,[16],inactive
same,Potency,[17],inactive
O=c1[nH]c2cc(Cl)ccc2n1C1CCNCC1,outcome,[13],inactive
same,outcome,[2],inactive
same,outcome,[14],inactive
same,outcome,[18],inactive
same,outcome,[19],inactive
same,Potency,[15],inactive
same,Potency,[16],inactive
same,Potency,[17],inactive
Cc1nnc2n1-c1sc(CCc3ccc(CC(C)C)cc3)cc1C(c1ccccc1Cl)=NC2C (stereo not given),Potency,[1],7.5 µM (active)
same,Potency,[16],inactive
ClCc1cccc(Cl)c1,max response,[13],-10.5%
same,max response,[2],1.97%
same,max response,[14],0.768%
same,Potency,[15],inactive
same,Potency,[16],inactive
same,Potency,[17],inactive
CCO[C@H]1O[C@@H]2OC3(C)CC[C@H]4[C@H](C)CC[C@@H]([C@H]1C)[C@@]24OO3,max response,[13],3.38%
same,max response,[2],-19.4%
same,max response,[14],0.769%
same,Potency,[15],inactive
same,Potency,[16],inactive
same,Potency,[17],inactive
NC1(c2ccccc2)CCCCC1,Potency,[1],38.2 µM (active)
same,max response,[2],1.23%
same,max response,[3],1.89%
same,max response,[14],-27.2%
same,Potency,[15],inactive
same,Potency,[16],inactive
same,Potency,[17],inactive
CC1COC2(c3ccccc3Cl)c3cc(Cl)ccc3NC(=O)CN12 (stereo not given),max response,[13],-0.632%
same,outcome,[2],inactive
same,max response,[14],2.64%
same,outcome,[19],inactive
same,Potency,[15],inactive
same,Potency,[16],inactive
same,Potency,[17],inactive
C=CC[C@]1(O)CC[C@H]2[C@@H]3CCC4=CC(=O)CCC4=C3C=C[C@@]21C,max response,[2],1.64%
same,max response,[3],-5.35%
same,Potency,[15],inactive
same,Potency,[16],inactive
same,Potency,[17],inactive
N#Cc1nn(-c2c(Cl)cc(C(F)(F)F)cc2Cl)c(N)c1S(=O)C(F)(F)F (stereo not given),Potency,[5],12.6 µM (active)
same,Potency,[6],9.53 µM (active)
same,Potency,[7],inactive
same,Potency,[8],5.01 µM (active)
same,Potency,[10],6.31 µM (active)
same,Potency,[11],6.31 µM (active)
same,max response,[13],-17%
same,max response,[2],-11.3%
same,max response,[3],-1.94%
same,Potency,[15],inactive
same,Potency,[16],inactive
Clc1ccc(C(OCCN2CCCCC2)c2ccccc2)cc1 (stereo not given),max response,[2],-5.7%
same,max response,[3],-23.9%
same,Potency,[15],inactive
same,Potency,[16],inactive
same,Potency,[17],inactive
C[C@@H]1O[C@@H](O[C@@H]2C=C3CC[C@@H]4[C@H](CC[C@]5(C)[C@@H](c6ccc(=O)oc6)CC[C@]45O)[C@@]3(C)CC2)[C@H](O)[C@H](O)[C@H]1O,Potency,[13],0.0133 µM (active)
same,Potency,[2],0.0422 µM (active)
same,Potency,[15],0.0033 µM (active)
same,Potency,[17],0.0094 µM (active)
CC#C[C@]1(O)CC[C@H]2[C@@H]3C[C@H](C)C4=CC(=O)CC[C@]4(C)[C@H]3CC[C@@]21C,Potency,[1],23.7 µM (active)
same,outcome,[2],inactive
same,outcome,[19],inactive
same,Potency,[15],inactive
same,Potency,[16],inactive
same,Potency,[17],inactive
CCOC(=O)C(c1c(O)c2ccccc2oc1=O)c1c(O)c2ccccc2oc1=O,max response,[13],-6.62%
same,outcome,[2],inactive
same,outcome,[14],inactive
same,outcome,[19],inactive
same,outcome,[20],inactive
same,Potency,[15],inactive
same,Potency,[16],inactive
same,Potency,[17],inactive
